Where “and” joins values, the source holds several entries; their conditions need not be identical. Equal values may be shown once. About 79,000 compounds went through this panel and 15% of them were active in at least one assay; those are over-represented in the sample as a whole. Rule as the data show it: active = growth inhibition above about 70%; inactive = the rest.
Key:
[1] = NCI Yeast Anticancer Drug Screen. Data for the rad50 strain (AID 155);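 also: 0% = growth of vehicle-only cultures of the same strain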; conditions: S. cerevisiae rad50 strain growth inhibition; at 50.0 µM; stronger effect = higher value
Procedure, shortened: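 Cells are treated with compound, grown, and their growth is then scored against vehicle-only cultures of the same repair-deficient yeast strain.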

[2] = NCI Yeast Anticancer Drug Screen. Data for the mec2-1 strain (AID 157); conditions: S. cerevisiae mec2-1 strain, at 50.0 µM, stronger effect = higher value
Procedure, shortened: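 Compounds were applied to mec2-1 yeast cells. Their growth was then compared with that of vehicle-treated cultures to give growth inhibition.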

[3] = NCI Yeast Anticancer Drug Screen. Data for the sgs1 mgt1 strain (AID 161);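 also: 0% = growth of cultures given vehicle only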; conditions: S. cerevisiae sgs1 mgt1 strain, at 50.0 µM, stronger effect = higher value
Procedure, shortened: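 Growth of a repair-deficient yeast mutant was monitored after compound treatment and expressed as inhibition relative to vehicle-treated cultures.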

[4] = NCI Yeast Anticancer Drug Screen. Data for the cln2 rad14 strain (AID 165);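 also: 0% = growth equal to vehicle treated cultures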; conditions: S. cerevisiae cln2 rad14 strain, at 50.0 µM, stronger effect = higher value
Procedure, shortened: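 Strain: cln2 rad14 yeast, altered in cell cycle control and DNA damage repair. Read-out: growth inhibition vs vehicle.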

[5] = NCI Yeast Anticancer Drug Screen. Data for the bub3 strain (AID 167); conditions: S. cerevisiae bub3 mutant strain, at 50.0 µM, stronger effect = higher value
Procedure, shortened: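 Part of a panel of yeast mutants defective in DNA damage repair or cell cycle regulation. Each strain is grown with compound, and inhibition is calculated relative to solvent-treated cultures.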

[6] = NCI Yeast Anticancer Drug Screen. Data for the mlh1 rad18 strain (AID 175); conditions: S. cerevisiae mlh1 rad18 strain growth inhibition; at 50.0 µM; stronger effect = higher value
Procedure, shortened: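 A repair-deficient yeast strain is exposed to test compound, and growth is scored relative to vehicle-treated controls.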

Measured: growth inhibition

O=C(CCCOc1ccc(Cl)cc1Cl)NC(Cc1c[nH]c2ccccc12)C(=O)O (stereo unspecified)
inactive: [1] -1.3% and 1.5% | [2] 0.15% and -1.95% | [3] 4.3% and -3.6% | [4] 19.1% and 18.7% | [5] -17.6% and -17.1% | [6] 7.2% and 10.7%

C[n+]1cccc2ccccc21
inactive: [1] -17.1% and -14% | [2] -11.8% and -2.1% | [3] -40.5% and -8.3% | [4] -10.7% and -59% | [5] 11.5% and 6.7% | [6] -11.6% and -4.15%

O=[N+]([O-])c1ccc(Cc2ccccc2)cc1
inactive: [1] -2.8% and -37.1% | [2] -32.1% and -23.9% | [3] 7.7% and -11.6% | [4] 3.2% and -9.15% | [5] 13.8% and -11.9% | [6] -30.9% and -14.7%

O=C1NC(CCCl)C(=O)NC1CCCl (stereo unspecified)
inactive: [1] 1.6% and -0.7% | [2] -2.05% and 4.55% | [3] -16.1% and -3.55% | [4] -10.2% and -7.55% | [5] -1.45% and 2.4% | [6] 1.6% and -1.35%

CC(COC(=O)c1ccccc1)NC1CCCCC1 (stereo unspecified)
inactive: [1] 12.3% and 21.9% | [2] 1.05% and -0.85% | [3] 13.7% and 10.7% | [4] -27.6% and -0.55% | [5] -10.3% and 0.7% | [6] 10.4% and -0.2%

CC(=O)Nc1ccc(-c2ccc(NC(C)=O)cc2)cc1
inactive: [1] -24.2% and -15.2% | [2] -41.9% and -24.6% | [3] -26.9% and -0.95% | [4] -182% and -42.9% | [5] -24.4% and -1.45% | [6] -10.1% and -21.2%

Cc1ccc(N=Nc2c(O)ccc3cc(S(=O)(=O)O)ccc23)cc1
inactive: [1] 50.9% and 4.8% | [2] -15.5% and -2.8% | [3] 9.8% and 5.85% | [4] -6.85% and -6.7% | [5] -32.6% and 8.05% | [6] 22.8% and 9.35%

COc1cc(N)ccc1NC(C)=O
inactive: [1] -5.25% and 0.6% | [2] -13.6% and -12.7% | [3] 4.45% and -35.6% | [4] 18.4% and -41% | [5] -0.9% and -2.55% | [6] 18.8% and -21.4%

Nc1cc(S(=O)(=O)O)ccc1Cl
inactive: [1] 2.8% and 1% | [2] -15.7% and -2.75% | [3] 11.2% and -20.6% | [4] 10.1% and -43.9% | [5] 6.95% and 14.1% | [6] 3.95% and -13.1%

C[N+](C)(C)CCOP(=O)(O)OP(=O)([O-])OCC1CCC(n2ccc(N)nc2=O)O1 (stereo unspecified)
inactive: [1] 7.7% and 4.45% | [2] -11.1% and 0.25% | [3] -18.8% and 9.2% | [4] 5.8% and -2.15% | [5] -38.6% and 2.55% | [6] -38.8% and -3.45%

CCC(C(=O)O)c1ccccc1 (stereo unspecified)
inactive: [1] 10.7% and 12.6% | [2] 5.4% and 3.95% | [3] 9.4% and 1.25% | [4] -12.2% and -29.8% | [5] -19.6% and -1.9% | [6] 22.4% and 2.4%

OC1C2COC(O2)C(O)C1O (stereo unspecified)
inactive: [1] -0.4% and -29.9% | [2] -5.45% and -7.65% | [3] 7.4% and -6.7% | [4] -16.2% and -35% | [5] -1.5% and 5.9% | [6] 7.05% and -18.7%

OC1Cc2ccccc2CC1O (stereo unspecified)
inactive: [1] -20.1% and -35.1% | [2] -41.4% and -39.9% | [3] -36.5% and -12.3% | [4] -19.6% and -1.5% | [5] -26.1% and -8.8% | [6] -5.8% and -14.7%

CC1(C)OC2OC(C(COS(C)(=O)=O)OS(C)(=O)=O)C(OS(C)(=O)=O)C2O1 (stereo unspecified)
inactive: [1] 15.7% and -9.65% | [2] 2.6% and 9.75% | [3] 37.9% and 10.2% | [4] 16.4% and 20.6% | [5] 5.9% and 1.45% | [6] 16.2% and 8%

Cc1ccc(S(=O)(=O)N2CCCCCC2)cc1
inactive: [1] 10.8% and -9.2% | [2] 15.8% and -2.65% | [3] -13.7% and -5.75% | [4] 1.6% and -7.75% | [5] -6.7% and -2.85% | [6] -10.6% and -0.45%

CC(OC(=O)c1ccccc1)C(OC(=O)c1ccccc1)C(OC(=O)c1ccccc1)c1cnn(-c2ccccc2)n1 (stereo unspecified)
inactive: [1] 14.8% and 35.7% | [2] -2.35% and -1.9% | [3] 24.8% and 3.35% | [4] 19.1% and -9.45% | [5] 10.1% and 16.1% | [6] 6.7% and 32%

O=[N+]([O-])C(CO)(CO)CO
inactive: [1] -11.3% and 11.1% | [2] -6.25% and 1.95% | [3] -6% and 6.85% | [4] -22.4% and 3.45% | [5] -2.55% and 2.6% | [6] -7.2% and 2.65%

CN(C)COC(=S)S
inactive: [1] -7.65% and 4.05% | [2] -14.4% and 3.65% | [3] -3.8% and -1.7% | [4] -30.9% and 3.55% | [5] 1.75% and -5.5% | [6] -3.9% and 2.1%

CN(/N=C/c1ccccc1)C(=N)N
inactive: [1] -3.6% and 5.4% | [2] -5.4% and 4.15% | [3] -10.2% and 13.2% | [4] -40.6% and 11.2% | [5] -12.8% and -5.6% | [6] -2.3% and 2.05%

N/N=C(/C(=O)c1ccccc1)c1ccccc1
inactive: [1] -10% and 18% | [2] 5.4% and 10% | [3] 5.4% and 0.5% | [4] 11.6% and -56% | [5] -3.1% and -1.85% | [6] 10.2% and 7.9%

CN(C)CC1COC2Cc3ccccc3C1O2 (stereo unspecified)
inactive: [1] -43.2% and -0.75% | [2] -22.1% and -20.2% | [3] -17.2% and -1.65% | [4] -46.1% and 20.9% | [5] -19.1% and 21.5% | [6] -29.3% and 1.95%

Source: PubChem BioAssay (NCI)
